Anthrax LF prot: anthrax lethal factor protease inhibition. P15917. multiplex microsphere protease cleavage assay, LF. inhibition, % at 10 µM. hit rate 0.12% among 360,000. AID 588501
BoNT-A LC inh2: inhibitors of Botulinum neurotoxin A light chain protease | multiplex microsphere protease substrate cleavage, flow cytometry | inhibition, % at 10 µM | hit rate 0.17% among 360,000
MazEF act: activators of E. coli MazEF toxin-antitoxin RNase; P0AE70; FAM/BHQ RNA-DNA oligo cleavage fluorescence, 5 h; activation, % at 20 µM; hit rate 0.32% among 350,000; AID 504720; in the data active = activation above about 50%
PriA SSB inh: inhibitors of Klebsiella pneumoniae PriA binding to SSB C-terminal tail; AlphaScreen SSBct-PriA binding, biotinylated peptide; inhibition, % at 33 µM; hit rate 0.6% among 430,000; AID 1272365; in the data active = inhibition mostly above about 37%, no sharp cut-off; inactive = mostly below about 20%
Autofluor counter: counter-screen for toxin protease inhibitors: compound fluorescence. compound autofluorescence counterscreen, microsphere flow cytometry; hits give high values. fluorescence intensity (no concentration beside the values). hit rate 3.1% among 360,000. AID 624483; in the data active = fluorescence intensity above about 16000; inconclusive = no clear call, values can overlap the other calls
BoNT F protease: blocks Botulinum neurotoxin F light chain protease; Multiplex microsphere protease cleavage assay, flow cytometry; inhibition, % at 10 µM; hit rate 0.22% among 360,000; AID 588497; in the data active = inhibition above about 35%, passing the limit was not always enough; inconclusive = no clear call, values can overlap the other calls
Each line names hits and unclear results; the compound was inactive in the other large screens. Shown are actives, neighbours in structure and some others; about 3.3% of the full set was active somewhere. Cut-off read from the data, not from the text of the source, unless noted: active = inhibition above about 30%; inconclusive = no clear call, values can overlap the other calls; inactive = below that.

Cc1cc(C(=O)Nc2nc(-c3ccc(C#N)cc3)cs2)no1	none (no result: Anthrax LF prot, BoNT-A LC inh2, MazEF act, Autofluor counter, BoNT F protease)
CCOC(=O)c1cnc(Nc2nc3ccccc3o2)nc1C	Autofluor counter 20539
CCCN(CCC)CCNC(=O)C(NS(=O)(=O)c1ccc2c(c1)CCC(=O)N2)c1ccccc1 (centres undefined)	Autofluor counter 23934
CN1CCN(c2ccc(S(=O)(=O)C(F)(F)F)cc2[N+](=O)[O-])CC1	none
Cc1cccc(NC(=O)C2CCCN(C(=O)Nc3ccccc3)C2)c1C (centres undefined)	BoNT-A LC inh2 inconclusive, Autofluor counter 22928
COc1ccc(CCNC(=O)N2CC[C@H](Oc3nccnc3OC)C2)cc1	none (no result: Anthrax LF prot, BoNT-A LC inh2, MazEF act, Autofluor counter, BoNT F protease)
CCOC(=O)CSC1=C(C#N)C(c2ccco2)C(C(=O)Nc2cccc(C(F)(F)F)c2)=C(C)N1 (centres undefined)	Autofluor counter 25424
Cc1ccc(SCC(=O)NCCN2C(=O)CSC2=O)cc1C	Autofluor counter 23097
Cc1csc(NC(=O)c2ccc(Cn3nc(C)c(Br)c3C)o2)n1	none
CC1CC(C)CN(C(=O)/C(=C\c2ccccc2)c2ccccc2)C1 (centres undefined)	none
Cc1ccc(NC(=O)/C(C#N)=C/c2ccc(C)s2)c(C)c1	MazEF act 190
COC(=O)c1c(NC(=O)c2cc3cccc(OC)c3o2)sc2c1CCCC2	none (no result: Anthrax LF prot, BoNT-A LC inh2, MazEF act, Autofluor counter, BoNT F protease)
Nc1c(C(=O)N2CCOCC2)sc(=S)n1-c1ccc(F)c(Cl)c1	none (no result: Anthrax LF prot, BoNT-A LC inh2, MazEF act, Autofluor counter, BoNT F protease)
CCOc1ccccc1C(=O)NCC1CCN(Cc2ccco2)CC1	none (no result: Anthrax LF prot, BoNT-A LC inh2, MazEF act, Autofluor counter, BoNT F protease)
O=S1(=O)CC2(N3CCOCC3)CCCCC21 (centres undefined)	Autofluor counter 19624
CCSc1ccccc1C(=O)Nc1cnoc1	none (no result: Anthrax LF prot, BoNT-A LC inh2, MazEF act, Autofluor counter, BoNT F protease)
COC(=O)c1cc(C(=O)c2ccc(Cl)cc2Cl)cn1C	BoNT-A LC inh2 inconclusive, Autofluor counter 21700
Oc1[nH]c2ccccc2c1N=Nc1ccccc1F	MazEF act active
O=C(NCc1cncc(-c2cccs2)c1)C1(c2ccc(F)cc2)CC1	none (no result: Anthrax LF prot, BoNT-A LC inh2, MazEF act, Autofluor counter, BoNT F protease)
CCCCCn1nc(-c2ccccc2)c2nc3ccccc3nc21	none
Cn1c(Cl)nc2c1c(=O)n(Cc1cccc(Br)c1)c(=O)n2C	Autofluor counter 20509
Cc1ccnc2c(=O)cc[nH]c12	PriA SSB inh 104 (no result: Anthrax LF prot, BoNT-A LC inh2, MazEF act, Autofluor counter, BoNT F protease)
COc1cccc(C(=O)Nc2nc(-c3ccccc3)ns2)c1	none (no result: Anthrax LF prot, BoNT-A LC inh2, MazEF act, Autofluor counter, BoNT F protease)
CC(=O)c1ccc(NC(=O)CN2C(=O)COc3ccccc32)cc1	PriA SSB inh 56 (no result: Anthrax LF prot, BoNT-A LC inh2, MazEF act, Autofluor counter, BoNT F protease)
COc1ccc(C=NNC(=O)c2ccc(-n3cnnn3)cc2)cc1	none (no result: Anthrax LF prot, BoNT-A LC inh2, MazEF act, Autofluor counter, BoNT F protease)
O=C(Nc1cccc(Cl)c1)OC1CCCCc2cccnc21 (centres undefined)	none
CN1CCC(n2nccc2N)CC1	none
CCOC(=O)C1CCN(Cc2c(O)ccc3ccccc23)CC1	BoNT-A LC inh2 inconclusive, Autofluor counter 19910
Cc1ccc(-n2c(=O)c(C#N)cc3c(=O)n4cccc(C)c4nc32)cc1	BoNT-A LC inh2 inconclusive, Autofluor counter 20956
N#CC1=C(Nc2ccc(Br)cc2)CCC1	Autofluor counter 16939
COc1cccc2cc(C(=O)NC(C)C3CCCO3)c(=O)oc12 (centres undefined)	Autofluor counter 16163
CCOC(=O)C1CCCN(C(=O)c2cn(C)c3ccc(S(=O)(=O)N4CCCC4)cc3c2=O)C1 (centres undefined)	BoNT-A LC inh2 inconclusive, Autofluor counter 21667
COc1ccccc1CC(=O)O/N=C(\N)Cc1cccc2ccccc12	Autofluor counter 22659
Cc1ccc(F)cc1NC(=O)CS(=O)(=O)c1ccc(Cl)s1	none (no result: Anthrax LF prot, BoNT-A LC inh2, MazEF act, Autofluor counter, BoNT F protease)
CC(=O)Nc1ccc(NS(=O)(=O)C(F)(F)F)cc1	BoNT-A LC inh2 inconclusive, Autofluor counter 19728
COc1ccc(CC(=O)c2c(O)cc(O)cc2O)cc1OC	BoNT-A LC inh2 inconclusive, Autofluor counter 22635
CCc1nc2ccc(C)cc2c(C(=O)NC2CCCCC2C)c1C (centres undefined)	BoNT-A LC inh2 inconclusive, Autofluor counter 18786
CCc1nnc(NC(=O)c2ccc3c(c2)C(=O)N(CC)C3=O)s1	Autofluor counter 23383
COc1ccc(NC(=O)c2cc(-c3ccccc3)on2)cc1OC	none
O=[N+]([O-])c1cccnc1SCc1ccccc1	PriA SSB inh 48.2
O=C(O)C1CC=CCC1C(=O)N1CCN(c2nc(-c3ccccc3Cl)c3cc(Br)ccc3n2)CC1 (centres undefined)	Autofluor counter 16567
CCN1CCN(C(c2cccs2)C(C)NC(=O)c2ccco2)CC1 (centres undefined)	Autofluor counter 23437
O=C(NCc1cncc(-c2ccsc2)c1)c1c(F)cccc1F	none (no result: Anthrax LF prot, BoNT-A LC inh2, MazEF act, Autofluor counter, BoNT F protease)
Cn1cc(S(=O)(=O)N2CCCN(S(=O)(=O)Cc3cc(F)ccc3F)CC2)cn1	none (no result: Anthrax LF prot, BoNT-A LC inh2, MazEF act, Autofluor counter, BoNT F protease)
Cc1nc(Nc2ccc3c(c2)OCO3)c2oc3ccccc3c2n1	BoNT-A LC inh2 inconclusive, Autofluor counter 24138
COC(=O)C1=CN(C(C)C)C=C(C(=O)OC)C1c1cc(Br)c(OC)c(OC)c1	Autofluor counter 23675
NC(=O)COC(=O)c1cc(=O)[nH]c2ccccc12	none
O=C(c1cccc(Cl)c1)N1CC(N2C(=O)CCC2=O)C1	none (no result: Anthrax LF prot, BoNT-A LC inh2, MazEF act, Autofluor counter, BoNT F protease)
O=C(Cc1ccc(F)cc1)NCCS(=O)(=O)N1CCN(c2cccc(Cl)c2)CC1	PriA SSB inh 38.4 (no result: Anthrax LF prot, BoNT-A LC inh2, Autofluor counter, BoNT F protease)
CCS(=O)(=O)NC(C)C(c1cccs1)N1CCN(c2ccc(OC)cc2)CC1 (centres undefined)	none
COc1cc(NS(=O)(=O)c2ccc(NC(=O)CSc3nc(C)cc(C)n3)cc2)nc(OC)n1	none (no result: Anthrax LF prot, BoNT-A LC inh2, MazEF act, Autofluor counter, BoNT F protease)
CC1(C)OC(=O)C(=NNc2ccc(Cl)cc2)C(=O)O1	Autofluor counter 22457
O=C(NC1CCCCC1)N1CCCC1	Autofluor counter 21923
COc1ccc(N2CC(NC(=O)NCc3ccc4[nH]c5c(c4c3)CCCC5)CC2=O)cc1OC (centres undefined)	none (no result: Anthrax LF prot, BoNT-A LC inh2, MazEF act, Autofluor counter, BoNT F protease)
N#Cc1c(N)sc2c1CCCCCC2	Autofluor counter 24025
CCC(C(=O)NC1CCCC1)N(C(=O)Cn1nnc(-c2ccc(OC)c(OC)c2)n1)C1CCCCC1 (centres undefined)	Autofluor counter 16428
Cc1noc(C)c1S(=O)(=O)N1CCC(Oc2cccc3cccnc23)CC1	none (no result: Anthrax LF prot, BoNT-A LC inh2, MazEF act, Autofluor counter, BoNT F protease)
Cc1cc(Cl)ccc1NC(=O)CSc1cccc2cccnc12	none (no result: Anthrax LF prot, BoNT-A LC inh2, MazEF act, Autofluor counter, BoNT F protease)
CCC(=NNC(=O)c1ccccc1)c1c(O)n(C2CCCCC2)c(=O)[nH]c1=O	none (no result: Anthrax LF prot, BoNT-A LC inh2, MazEF act, Autofluor counter, BoNT F protease)
Cc1cccc(OC2CCN(S(=O)(=O)N(C)C)CC2)n1	none (no result: Anthrax LF prot, BoNT-A LC inh2, MazEF act, Autofluor counter, BoNT F protease)
Cc1cc(C(=O)NC(C)C2CCCO2)cs1 (centres undefined)	BoNT-A LC inh2 inconclusive, Autofluor counter 16328
COc1ccc(S(=O)(=O)N(CC(=O)NCc2ccco2)c2ccccc2)cc1	BoNT-A LC inh2 inconclusive, Autofluor counter 19214
Cc1ccc(N2CC(C(=O)Nc3nccs3)CC2=O)cc1Cl (centres undefined)	Autofluor counter 23923
NC(=O)c1cn(C2CCCCC2)c2ccccc2c1=O	BoNT F protease 40.7

Screens: PubChem BioAssay, several laboratories
